# Results taken from PubChem BioAssay.
# For part of these data: Entries with a potency or affinity are not part of this list. Activity calls are given as the source filed them.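 How the source made its calls, unless noted: active means fitted half-maximal concentration within 10 nM to 100 µM, steepness 0.5 to 2, significant signal drop, low assay interference; inactive means the rest.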
# Key:
# [1] = molecular target: Cell division control protein 42 homolog (Homo sapiens) (UniProt P60953); test: inhibition of fluorescent GTP binding to constitutively active Cdc42 – biochemical, multiplex bead flow cytometry, Bodipy-FL-GTP, dose response (AID 1333;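 active means fitted half-maximal concentration within the tested dose range, moderate curve steepness, a statistically real signal drop, and little compound fluorescence or tag-binding interference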)
# Chain of Cell division control protein 42 homolog (Homo sapiens) (P60953 whole entry, looked up): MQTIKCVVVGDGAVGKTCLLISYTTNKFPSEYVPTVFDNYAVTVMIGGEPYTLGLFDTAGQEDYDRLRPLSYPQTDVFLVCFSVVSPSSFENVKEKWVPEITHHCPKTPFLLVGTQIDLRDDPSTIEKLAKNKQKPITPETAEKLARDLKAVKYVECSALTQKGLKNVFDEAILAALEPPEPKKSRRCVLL
# [2] = molecular target: Cell division control protein 42 homolog (Homo sapiens) (UniProt P60953); test: inhibition of fluorescent GTP binding to wildtype Cdc42 – biochemical, multiplex bead flow cytometry, Bodipy-FL-GTP, dose response (AID 1334;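 active means fitted half-maximal concentration within the tested range, moderate curve steepness, significant signal drop, and little compound fluorescence or bead-linkage interference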); conditions: bead-based flow cytometry, Bodipy-FL-GTP binding to GST-Cdc42; at 100 µM (top of the series) unless noted
# [3] = molecular target: GTPase HRas (Homo sapiens) (UniProt P01112); test: Ras wt fluorescent GTP loading blockade – biochemical, wildtype, multiplex bead flow cytometry, dose response (AID 1335); conditions: bead-based flow cytometry, Bodipy-GTP binding to GST-Ras; at 100 µM (top of the series) unless noted
# Chain of GTPase HRas (Homo sapiens) (P01112 whole entry, looked up): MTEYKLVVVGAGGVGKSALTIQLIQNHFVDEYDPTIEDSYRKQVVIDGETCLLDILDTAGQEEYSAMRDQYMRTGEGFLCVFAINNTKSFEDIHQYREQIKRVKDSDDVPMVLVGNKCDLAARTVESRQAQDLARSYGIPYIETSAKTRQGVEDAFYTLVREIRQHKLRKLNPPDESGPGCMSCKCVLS
# [4] = system: Ras-related protein Rab-7a (dog), GTP binding; test: blockers of fluorescent GTP binding to Rab7 – biochemical, wildtype, multiplex bead flow cytometry, dose response (AID 1336; call rule not given here)
# [5] = molecular target: Ras-related C3 botulinum toxin substrate 1 (Homo sapiens) (UniProt P63000); test: inhibition of wildtype Rac1 nucleotide loading – biochemical, multiplex bead flow cytometry, dose response (AID 1340;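 active means dose curve with midpoint inside tested range, moderate steepness, plateau gap beyond fit error, low compound glow and bead-link interference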); conditions: GST-Rac1 beads, Bodipy-FL-GTP binding; at 100 µM (top of the series) unless noted
# [6] = molecular target: GTPase HRas (Homo sapiens) (UniProt P01112); test: blockade of GTP loading onto mutant Ras – biochemical, activated mutant, multiplex bead flow cytometry, dose response (AID 1341;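 active means dose-response curve with midpoint inside the tested range, moderate steepness, significant amplitude and little compound fluorescence or bead-attachment interference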;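 further: GST-tagged constitutively activated Ras mutant immobilized on beads and multiplexed with other GTPases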)
SMILES,outcome [1],"fluorescence, percent of control (lower = inhibition) [2]","GTP binding, percent of control [3]",outcome [4],"GTP binding signal, raw median fluorescence (lower = inhibition) (MCF (arbitrary fluorescence units)) [5]",outcome [6]
FC(F)(F)c1cccc(NC(=S)NNC(=S)NCc2ccccc2)c1,inactive,30.7%,81.8%,inactive,222,inactive
CC(C)(C)C(=O)C#Cc1ccccc1,inactive,53.5%,203%,inactive,55.8,inactive
CCc1ccc(OCc2ccc(C(=O)O)o2)cc1,inactive,60.7%,90.3%,inactive,35.2,inactive
COc1ccc(C)cc1NC(=O)COC(C)=O,inactive,94.8%,180%,inactive,179,inactive
O=C(Nc1cccc(Cl)c1)N1CCN(c2ncccn2)CC1,inactive,47.5%,60.6%,inactive,201,inactive
COc1ccc(-c2nn(-c3ccccc3)cc2C(=O)NCCCn2ccnc2)cc1,inactive,49.1%,61.1%,inactive,202,inactive
O=C(NCc1cccnc1)c1cccn2c(=O)c3sccc3nc12,inactive,32.5%,74.9%,inactive,162,inactive
COc1cc(/C=N/NC(N)=O)cc([N+](=O)[O-])c1O,inactive,35.1%,78.6%,inactive,175,inactive
Cc1cccc(OCCn2c(SCCC(=O)O)nc3ccccc32)c1,inactive,58%,85.4%,inactive,28.9,inactive
CCC(C)NC(=O)CSc1nc2n[nH]c(C)c2c(=N)n1-c1ccc(OC)cc1 (stereo not given),inactive,36%,48.9%,inactive,111,inactive
O=C(CCl)Nc1cccn2ncnc12,inactive,37.7%,83%,inactive,274,inactive
O=C(O)c1ccccc1C(=O)OCc1ccccc1,inactive,105%,365%,inactive,408,inactive
CCCNC(=O)C(=O)NCc1ccccn1,inactive,41.2%,91.1%,inactive,323,inactive
CCCCCCOc1ccc(C#CC(=O)c2ccc([N+](=O)[O-])cc2)cc1,inactive,54.3%,199%,inactive,56.6,inactive
Cc1c(Cl)c([N+](=O)[O-])nn1Cc1ccc(C(=O)N/N=C\c2ccccn2)o1,inactive,38.5%,53%,inactive,95.4,inactive
CCN(CC)c1ccc(/C=c2/sc3nnc(-c4ccccc4C)n3c2=O)cc1,inactive,120%,123%,inactive,236,inactive
N#Cc1c(-c2cccc(Br)c2)cc(-c2ccco2)[nH]c1=O,inactive,23.1%,58.9%,inactive,182,inactive
Cc1ccccc1OCCn1cc(C(=O)O)c2cccc(C)c21,inactive,53.7%,200%,inactive,53.4,inactive
CSc1nc(Cc2ccccc2)cc(=O)[nH]1,inactive,36.3%,80.4%,inactive,273,inactive
CC(C)[C@H](NC(=O)c1ccccc1)C(=O)OCC(=O)NCCc1ccc(F)cc1,inactive,50.5%,66.5%,inactive,209,inactive

SMILES,outcome [1],"fluorescence, percent of control (lower = inhibition) [2]","GTP binding, percent of control [3]",outcome [4],"GTP binding signal, raw median fluorescence (lower = inhibition) (MCF (arbitrary fluorescence units)) [5]",outcome [6]
CCCN1C(=O)/C(=C\C=C2/Sc3ccccc3N2CC)SC1=S,inactive,34.7%,57.8%,inactive,181,inactive
CC(C)n1c(O)c(N=Nc2ccc(Cl)nn2)c2ccccc21,inactive,69.1%,78.2%,inactive,196,inactive
Cc1c(C(=O)N/N=C/c2ccc(-c3ccccc3[N+](=O)[O-])o2)sc(N)c1C#N,inactive,37.4%,49.1%,inactive,157,inactive
Cc1nc(-c2cnn(-c3ccccc3)c2)c2cc(C)oc2n1,inactive,61.7%,140%,inactive,140,inactive
COCCN1C(=O)/C(=C/c2ccc(N3CCCC3)cc2)SC1=S,inactive,64.2%,106%,inactive,311,inactive
CCOc1ccc(Cn2c3ccc(OC)cc3c3nc4ccccc4nc32)cc1,inactive,114% [at 33.3 µM],127% [at 33.3 µM],inactive,242,inactive
COc1ccc(CC(=O)c2ccccc2C(=O)O)cc1,inactive,153%,143%,inactive,368,inactive
Cc1c(C(=O)N/N=C/c2ccc(O)c(Br)c2)sc(N)c1C#N,inactive,27.1%,64.7%,inactive,151,inactive
COc1cccc2cc(-c3ccnc(=S)[nH]3)oc12,inactive,33.3%,70.7%,inactive,140,inactive
COc1ccc(C(=O)O)c(OCc2ccccc2Br)c1,inactive,59.6%,171%,inactive,56.1,inactive
O=C(O)c1c(C(F)(F)F)ccnc1NCc1ccccc1,inactive,61.8%,224%,inactive,57.2,inactive
CCOc1ccc(CCNc2ccc3nnc(-c4ccccc4)n3n2)cc1OCC,inactive,40.9%,54.2%,inactive,141,inactive
CC(C)CCNC(=O)CN(CCCN1CCOCC1)C(=O)Cn1nnc(-c2ccc(F)cc2)n1,inactive,98.9%,180%,inactive,184,inactive
CCCCNC(=O)c1cc([N+](=O)[O-])[nH]n1,inactive,56.1%,74.5%,inactive,282,inactive
Cc1ccc(Sc2nnc(-c3ccccc3)cc2C#N)cc1,inactive,104%,178%,inactive,185,inactive
COc1cc([N+](=O)[O-])cc(/C=N/NC(=O)c2ccc(NC(=O)c3ccc(C)cc3)cc2)c1O,inactive,33%,77.6%,inactive,226,inactive
O=C(Nc1cccc(-c2nc3ncccc3o2)c1)c1sc2ccccc2c1Cl,inactive,88.9%,340%,inactive,343,inactive
COc1ccc(N=C2S/C(=C\c3ccc(N4CCOCC4)o3)C(=O)N2CCc2c[nH]c3ccccc23)cc1,inactive,133%,212%,inactive,210,inactive
C=CCc1ccccc1OCc1cccc(C(=O)O)c1,inactive,78.7%,99.3%,inactive,56.1,inactive
CCCNC(=O)Cn1c(=O)/c(=C\c2ccc(-c3ccc([N+](=O)[O-])cc3)o2)s/c1=C\C(=O)C(C)(C)C,inactive,115%,126%,inactive,300,inactive

SMILES,outcome [1],"fluorescence, percent of control (lower = inhibition) [2]","GTP binding, percent of control [3]",outcome [4],"GTP binding signal, raw median fluorescence (lower = inhibition) (MCF (arbitrary fluorescence units)) [5]",outcome [6]
CC(C)(C)OC(=O)N[C@@H](Cc1ccccc1)c1nnc(S(=O)(=O)Cc2cccc(F)c2)o1,inactive,33%,77%,inactive,260,inactive
NOC(=O)c1cccnc1SCCc1ccccc1,inactive,45.9%,125%,inactive,63,inactive
O=C1CS/C(=N/N=C2C3CC4CC(C3)CC2C4)N1,inactive,48.5%,68.2%,inactive,214,inactive
CCCCCCNc1cc2n(c(=O)n1)CCc1cc(OC)c(OC)cc1-2,inactive,44.7%,104%,inactive,128,inactive
CCC(/C=C1\Sc2ccc(OC)cc2N1CCO)=C\c1sc2ccc(OC)cc2[n+]1CCO,inactive,22.6%,46.8%,inactive,187,inactive
CCCCOC(=O)c1cccnc1SCCc1ccccc1,inactive,48.2%,125%,inactive,69.8,inactive
Cc1cc(C)n2ncc(C(=O)O)c2n1,inactive,35.6%,84%,inactive,266,inactive
O=C(CSc1ccc2nnc(-c3ccccn3)n2n1)Nc1nccs1,inactive,28.8%,61.7%,inactive,124,inactive
Nc1cccc(S(=O)(=O)c2cccc(N)c2)c1,inactive,96.8%,150%,inactive,191,inactive
O=c1c2ccccc2nc2ccc(NCc3cccs3)nn12,inactive,33.1%,76.2%,inactive,195,inactive
COc1ccc(N(CC(=O)Nc2cccc(C)c2C)S(=O)(=O)c2c(C)n[nH]c2C)cc1,inactive,33.4%,74.3%,inactive,170,inactive
CS(=O)(=O)N1CCN(C(=O)C2c3ccccc3Oc3ccccc32)CC1,inactive,36.7%,78.7%,inactive,268,inactive
Cc1nn2c(N)csc2nc1=O,inactive,56.9%,67.8%,inactive,94.3,inactive
CC(=O)OC(C(=O)NC1CCCCC1)c1ccc(Cl)c(Cl)c1 (stereo not given),inactive,39.6%,88.7%,inactive,310,inactive
O=c1[nH]c2sc3c(c2c2nncn12)CCCC3,inactive,23.4%,59.2%,inactive,103,inactive
CN(/N=C/c1ccco1)C1=NS(=O)(=O)c2ccccc21,inactive,32%,74.9%,inactive,206,inactive
CCOc1ccc(NC(=S)N=Nc2c(O)[nH]c3ccccc23)cc1,inactive,35.5%,74.3%,inactive,170,inactive
Clc1ccc(Cn2ncc3c(N4CCOCC4)ncnc32)cc1,inactive,50.5%,66.4%,inactive,209,inactive
CCOC(=O)Cc1csc(NC(=O)CSc2nc(-c3ccccc3)c(C#N)c(=O)[nH]2)n1,inactive,29.4%,76.1%,inactive,218,inactive
COc1cc2[nH]c(=S)nc(NCc3ccccn3)c2cc1OC,inactive,31.9%,71.7%,inactive,176,inactive
